Measurements from PubChem BioAssay (NCI).
Values joined by “and” are separate entries in the source; they are usually repeats but may differ in a detail not shown here. Equal values may be shown once. Compounds without any hit were thinned out: in the full panel of roughly 83,000, 20% have a hit.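 Single-dose data. Exposure time 48 hours. Values below 10 considered active.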 Active and inactive are the calls of the source.

tested on: NCI-H23 lung; assay: NCI-60 one-dose screen, 48 h (100 = growth as untreated, 0 = no growth, -100 = all killed); settings: 10 µM unless noted

SMILES | growth
O=C1CCC(N2C(=O)c3cccc(NCCOCCOCCOCCC(=O)NCCCC(=O)NC(c4ccc5c(c4)OCO5)c4cc(Cl)c5cccnc5c4O)c3C2=O)C(=O)C1 (stereo not drawn) | 45.1% (inactive)
COc1cc(/C=C/C(=O)c2cnn(-c3cc(=O)[nH]c4ccc(C)cc34)c2C)cc(OC)c1OC | -45% (active)
Cc1ccc(C(=O)Nc2cc(-n3cnc(F)c3)cc(C(F)(F)F)c2)cc1C#Cc1cnc2cccnn12 | 44.8% (inactive)
COc1cc(/C=C/C(=O)c2cnn(-c3cc(=O)[nH]c4ccc(Br)cc34)c2C)cc(OC)c1OC | -63.4% (active)
CCCCCCCOc1ccc(S(=O)(=O)Nc2ccc(C)c(F)c2C(=O)O)cc1 | 93.2% (inactive)
C#CCN(C)CCCOc1ccc(N(CC)C(=O)c2cc(C(C)C)c(O)cc2O)cc1Cl | -5.94% (active)
COC(=O)CSC1=C(C)C(=O)C(OC)=C(OC)C1=O | 94.3% (inactive)
Nc1cccc(-n2c(COc3ccc(I)cc3)nc3ccccc32)c1 | 75.6% (inactive) and 99.5% (inactive)
O=C(Nc1ccc(F)cc1)Nc1nc2ccc([N+](=O)[O-])cc2s1 | -11.8% (active)
CC(=O)Nc1cccc(-n2c(COc3ccc(I)cc3)nc3ccccc32)c1 | 83.5% (inactive) and 106% (inactive)
Cc1nc2sccn2c1-c1nnc(SCC(C)C)o1 | 85.9% (inactive)
COc1ccc2[nH]cc(-c3cc4nc(-c5cn(C)c6ncc(Br)cc56)cc(N)n4n3)c2c1 | -76.7% (active)
Cc1nn(-c2ccccc2)c2ncn(CC(=O)N/N=C/c3ccccc3O)c(=O)c12 | 40.7% (inactive)
